Inconclusive results are not listed. Entries that show only a call come without a potency. The source made the active and inactive calls. Calls follow the shape of the dose curve; as a rule, active = well fitted inhibition curve with a large enough effect; inconclusive = small, poorly fitted or top-dose-only effect; inactive = flat fitted curve, though single readings scatter.
Key:
Test in all cases: qHTS profiling for inhibitors of Plasmodium falciparum proliferation (AID 504749); also: nearly all actives have a fitted effect of over 60% in size
Conditions in all cases: P. falciparum in erythrocytes, SYBR Green DNA, 72 h; series mostly up to 12.8 µM
CP185 = test system: CP185
Summary of the method: (§1)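 Quantitative HTS: compounds pinned into medium, infected erythrocytes added (0.3% parasitemia, 2.5% hematocrit), 72 h culture at 37 C under 5% CO2. Saponin/Triton lysis with SYBR Green I, overnight RT, then fluorescence read.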

CP192 = test system: CP192
Summary of the method: as §1

CP211 = test system: CP211
Summary of the method: as §1

CP215 = test system: CP215
Summary of the method: as §1

CP262 = test system: CP262
Summary of the method: as §1

CP268 = test system: CP268
Summary of the method: as §1

CP269 = test system: CP269
Summary of the method: as §1

CP286 = test system: CP286
Summary of the method: as §1

CP291 = test system: CP291
Summary of the method: as §1

CP305 = test system: CP305
Summary of the method: as §1

DIV17 = test system: DIV17
Summary of the method: as §1

DIV30 = test system: DIV30
Summary of the method: as §1

ICS = test system: ICS
Summary of the method: as §1

PC15 = test system: PC15
Summary of the method: as §1

CP247 = test system: CP247
Summary of the method: as §1

CP266 = test system: CP266
Summary of the method: as §1

CP297 = test system: CP297
Summary of the method: as §1

Dd2 = test system: Dd2
Summary of the method: as §1

P93_24 = test system: P93_24
Summary of the method: as §1

PC26 = test system: PC26
Summary of the method: as §1
Potency is read from the fitted curve at half-maximal effect.

Row | SMILES | Potency (CP185) | Potency (CP192) | Potency (CP211) | Potency (CP215) | Potency (CP262) | Potency (CP268) | Potency (CP269) | Potency (CP286) | Potency (CP291) | Potency (CP305) | Potency (DIV17) | Potency (DIV30) | Potency (ICS) | Potency (PC15) | Potency (CP247) | Potency (CP266) | Potency (CP297) | Potency (Dd2) | Potency (P93_24) | Potency (PC26)
1 | CN(C)CCOC(=O)[C@@H](c1ccccc1)C1(O)CCCC1 | inactive | inactive | inactive | inactive | inactive | inactive | inactive | inactive | inactive | inactive | inactive | inactive | inactive | inactive | – | – | – | – | – | –
2 | C[C@@H]1Cc2ccccc2N1NC(=O)c1ccc(Cl)c(S(N)=O)c1 (some centres not stated) | inactive | inactive | inactive | inactive | inactive | inactive | inactive | inactive | inactive | inactive | inactive | inactive | inactive | inactive | inactive | inactive | inactive | inactive | inactive | inactive
3 | COCC(=O)Nc1c(I)c(C(=O)NC[C@@H](O)CO)c(I)c(C(=O)N(C)C[C@@H](O)CO)c1I | inactive | inactive | inactive | inactive | inactive | inactive | inactive | inactive | inactive | inactive | inactive | inactive | inactive | inactive | inactive | inactive | inactive | inactive | inactive | inactive
4 | Clc1ccc(CC[C@H](Cn2ccnc2)Sc2c(Cl)cccc2Cl)cc1 | – | – | – | – | – | – | – | – | 5.73 µM (active) | – | 4.05 µM (active) | 5.73 µM (active) | 1.41 µM (active) | – | – | – | 5.1 µM (active) | 3.55 µM (active) | 2.24 µM (active) | 4.55 µM (active)
5 | CC(=O)N(C[C@@H](C)C(=O)O)c1c(I)cc(I)c(N)c1I | inactive | – | – | – | – | – | – | inactive | – | – | – | – | inactive | inactive | inactive | – | – | inactive | inactive | –
6 | CCOC(=O)O[C@]1(C(=O)COC(=O)CC)CC[C@@H]2[C@@H]3CCC4=CC(=O)C=C[C@@]4(C)[C@H]3[C@H](O)C[C@]21C | inactive | inactive | inactive | inactive | inactive | inactive | inactive | inactive | inactive | inactive | inactive | inactive | inactive | inactive | inactive | inactive | inactive | inactive | inactive | inactive
7 | CCN[C@@H]1CN(CCCOC)S(=O)(=O)c2sc(S(N)(=O)=O)cc21 | inactive | inactive | inactive | inactive | inactive | inactive | inactive | inactive | inactive | inactive | inactive | inactive | inactive | inactive | inactive | inactive | inactive | inactive | inactive | inactive
8 | COc1cc2nc(N3CCN(C(=O)[C@@H]4COc5ccccc5O4)CC3)nc(N)c2cc1OC | – | – | – | inactive | – | inactive | – | – | – | inactive | 6.75 µM (active) | – | – | inactive | – | inactive | – | – | – | –
9 | CCC[C@@H]1O[C@@H]2C[C@@H]3[C@H]4CCC5=CC(=O)C=C[C@@]5(C)[C@H]4[C@H](O)C[C@@]3(C)[C@@]2(C(=O)CO)O1 | – | – | – | 15.1 µM (active) | inactive | inactive | – | – | – | inactive | – | – | 6.31 µM (active) | – | 8.91 µM (active) | – | 12 µM (active) | 12.6 µM (active) | 8.91 µM (active) | 7.57 µM (active)
10 | CN[C@H]1[C@H](O)[C@@H](O[C@@H]2[C@H](O)[C@@H](O[C@H]3OC(CN)=CC[C@H]3N)[C@@H](N)C[C@H]2N)OC[C@@]1(C)O | inactive | inactive | inactive | inactive | inactive | inactive | inactive | inactive | inactive | inactive | inactive | inactive | inactive | inactive | inactive | inactive | inactive | inactive | inactive | inactive
11 | CC(=O)[C@@H]1CC[C@@H]2[C@@H]3C[C@H](C)C4=CC(=O)CC[C@@]4(C)[C@H]3[C@H](O)C[C@]21C | inactive | inactive | inactive | inactive | inactive | inactive | inactive | inactive | inactive | inactive | inactive | inactive | – | inactive | inactive | inactive | – | inactive | inactive | inactive
12 | C[C@@H]1O[C@H](O[C@@H]2\C=C/C=C\C=C/C=C\C[C@H](C)OC(=O)/C=C\[C@H]3O[C@@H]3C[C@H](O)C[C@]3(O)C[C@@H](O)[C@@H](C(=O)O)[C@H](C2)O3)[C@@H](O)[C@H](N)[C@@H]1O (stereo in doubt) | inactive | inactive | inactive | inactive | inactive | – | inactive | inactive | inactive | inactive | inactive | inactive | inactive | inactive | inactive | inactive | inactive | inactive | inactive | inactive
13 | CC(=O)C[C@H](c1ccc([N+](=O)[O-])cc1)c1c(O)c2ccccc2oc1=O | inactive | inactive | inactive | inactive | inactive | inactive | inactive | inactive | inactive | inactive | inactive | inactive | inactive | inactive | inactive | inactive | – | inactive | inactive | inactive
14 | CCCCC[C@H](O)/C=C\[C@H]1[C@H](C/C=C\CCCC(=O)O)[C@@H](O)C[C@H]1O (tested in a mixture with another compound) | inactive | inactive | inactive | inactive | inactive | inactive | inactive | inactive | inactive | inactive | inactive | inactive | inactive | inactive | inactive | inactive | inactive | inactive | inactive | inactive
15 | C[C@H](C(=O)O)c1cccc(Oc2ccccc2)c1 | inactive | inactive | inactive | inactive | inactive | inactive | inactive | inactive | inactive | inactive | inactive | inactive | inactive | inactive | inactive | inactive | inactive | inactive | inactive | inactive
16 | COc1ccc(OC)c([C@H](O)CNC(=O)CN)c1 | inactive | inactive | inactive | inactive | inactive | inactive | inactive | inactive | inactive | inactive | inactive | inactive | inactive | inactive | inactive | inactive | inactive | inactive | inactive | inactive
17 | Cc1ncc([N+](=O)[O-])n1C[C@H](O)CCl | inactive | inactive | inactive | inactive | inactive | inactive | inactive | inactive | inactive | inactive | inactive | inactive | inactive | inactive | inactive | inactive | inactive | inactive | inactive | inactive
18 | CC(=C(CCOP(=O)(O)O)SC(=O)c1ccccc1)N(C=O)Cc1cnc(C)nc1N | inactive | inactive | inactive | inactive | inactive | inactive | inactive | inactive | inactive | inactive | inactive | inactive | inactive | inactive | inactive | inactive | inactive | inactive | inactive | inactive
19 | Cn1nnnc1SCC1=C(C(=O)O)N2C(=O)[C@@H](NC(=O)[C@@H](O)c3ccccc3)[C@@H]2SC1 | inactive | inactive | inactive | inactive | inactive | inactive | inactive | inactive | – | inactive | inactive | inactive | inactive | inactive | inactive | inactive | inactive | inactive | inactive | inactive
20 | O=C1O[C@@H]([C@@H](O)CO)[C@@H](O)[C@H]1O | inactive | inactive | inactive | inactive | inactive | inactive | inactive | inactive | inactive | inactive | inactive | inactive | inactive | inactive | inactive | inactive | inactive | inactive | inactive | inactive
21 | CN[C@H]1[C@@H](O)[C@@H](NC)[C@@H]2O[C@@]3(O)C(=O)C[C@@H](C)O[C@H]3O[C@H]2[C@H]1O | inactive | inactive | inactive | inactive | inactive | inactive | inactive | inactive | inactive | inactive | inactive | inactive | inactive | inactive | inactive | inactive | inactive | inactive | inactive | inactive
22 | CC(=O)OCC(=O)[C@@]12OC(C)(C)O[C@@H]1C[C@H]1[C@H]3C[C@H](F)C4=CC(=O)C=C[C@@]4(C)[C@]3(F)[C@H](O)C[C@@]12C | inactive | inactive | inactive | inactive | inactive | inactive | inactive | inactive | inactive | inactive | inactive | inactive | inactive | inactive | inactive | inactive | inactive | inactive | inactive | inactive
23 | O=C(N/N=C\c1ccc([N+](=O)[O-])o1)c1ccc(O)cc1 | 2.24 µM (active) | – | 5.73 µM (active) | 4.55 µM (active) | – | 5.73 µM (active) | 4.55 µM (active) | 2.51 µM (active) | 4.55 µM (active) | 2.56 µM (active) | 2.28 µM (active) | 5.1 µM (active) | 1.41 µM (active) | 2.82 µM (active) | 2.82 µM (active) | – | 3.22 µM (active) | 3.55 µM (active) | 2.82 µM (active) | 5.73 µM (active)
24 | CO[C@H]1[C@H](O[C@H]2O[C@@H](C)[C@@H](O[C@@H]3C[C@](C)(O)[C@H](O)[C@H](C)O3)[C@@H](N(C)C)[C@@H]2O)[C@@H](CC=O)C[C@@H](C)[C@@H](O[C@H]2CC[C@H](N(C)C)[C@H](C)O2)/C=C\C=C/C[C@@H](C)OC(=O)C[C@H]1O | – | inactive | – | – | – | – | – | – | – | – | inactive | inactive | – | inactive | inactive | – | – | inactive | – | inactive
25 | O[C@@](CCN1CCCC1)(c1ccccc1)C1CCCCC1 | inactive | inactive | – | – | inactive | inactive | inactive | inactive | inactive | – | 3.22 µM (active) | – | – | – | – | inactive | inactive | – | – | –
26 | Cc1ccc2c(c1)c1c3n2CCN[C@H]3CCC1 | inactive | inactive | inactive | inactive | inactive | inactive | inactive | – | inactive | inactive | 12 µM (active) | – | – | – | inactive | inactive | – | – | inactive | –

— PubChem BioAssay (NCATS)
